{"source": "the supplement of paper PMC11417369", "note": "Over roughly 25,000 sequences, “ln(normalized median fluorescence intensity)” has its median near 9.7; the highest 2% begin near 11. The sample holds the highest values, similar sequences and a random draw of the others, so the mix is not that of the screen.", "data": [{"test_system": "PfAP2-HC AP2 domain (GST-tagged)", "assay": "gcPBM binding intensity (ln(normalized median fluorescence intensity)); higher = stronger DNA binding", "how_it_was_run": "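Probes on an Agilent 4 × 180k array were primer-extended, double-stranded and 36 bp long, taken from intergenic genomic regions, with negative controls added. GST-tagged P. falciparum DNA-binding domains from E. coli, about 25 μg on average, were applied to the array for 1 h in 1× PBS containing 1% milk, 0.2 mg/ml BSA, 0.5% salmon testes DNA and 0.03% Triton X-100. Binding intensity, obtained after Alexa488 anti-GST antibody detection and a 488 nm scan, is the highest Masliner-normalised natural-log median intensity across replicate spots of either probe orientation.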", "values": [{"sequence": "AAATGGGTTTATTTAACACACAAAAGAAAAAATATA [CACACA_site1938]", "gcPBM binding intensity (ln)": 9.77}, {"sequence": "AAAAAACACCCATACACACACACACCGATATATATA [CACACA_site5808]", "gcPBM binding intensity (ln)": 11}, {"sequence": "ATTATTATACACAAATGTACATGTGAATTTTTTTTC [XGTACX_site6982]", "gcPBM binding intensity (ln)": 9.63}, {"sequence": "TAAGAAATAAATAGTACACACATAGACACCCACCGA [CACACA_site1516]", "gcPBM binding intensity (ln)": 10.4}, {"sequence": "ACTTGTAAGAAACACACACACACACCGATATATATA [CACACA_site4594]", "gcPBM binding intensity (ln)": 11.2}, {"sequence": "ATATCATTAAAAGGATGTACATATGTGTATACAATA [XGTACX_site871]", "gcPBM binding intensity (ln)": 9.84}, {"sequence": "TTGTGATTATATAATCGTACATAATTTTAATCACAC [XGTACX_site398]", "gcPBM binding intensity (ln)": 9.58}, {"sequence": "ATATATACCTAAGACACACACATATAGATTTATATA [CACACA_site6498]", "gcPBM binding intensity (ln)": 10.4}, {"sequence": "AAAAAATAAATAAACATAAATAAATAAATAAATATA [XGTACX_negctrl_site340]", "gcPBM binding intensity (ln)": 9.73}, {"sequence": "AAAGCACCCAGGCACACACACAAAGGAAAAGAAAAA [CACACA_site232]", "gcPBM binding intensity (ln)": 11}, {"sequence": "TATATGTTAATTTTTTTTTTTTTTTTTTTTTTTATA [CACACA_negctrl_site62]", "gcPBM binding intensity (ln)": 9.26}, {"sequence": "ATGGATTATACGTGCACACATATATACAAATAAATA [CACACA_site640]", "gcPBM binding intensity (ln)": 9.81}, {"sequence": "ATAAAAAAGAAACAAACACACATACATACAAACAAA [CACACA_site4256]", "gcPBM binding intensity (ln)": 10.3}, {"sequence": "AGTATATAAAATACTGTATCGATGGGGGAGGGCGCA [CACACA_negctrl_site1612]", "gcPBM binding intensity (ln)": 9.91}, {"sequence": "CTTTGTGTTAAAAGTAGTACACCAAAAATATGACTT [XGTACX_site622]", "gcPBM binding intensity (ln)": 9.55}, {"sequence": "AATGGCAAAATAGGCACACACACATATACATATATA [CACACA_site1058]", "gcPBM binding intensity (ln)": 10.9}, {"sequence": "CGCACAGACGGACACACACACACATATATATATATA [CACACA_site5249]", "gcPBM binding intensity (ln)": 11.1}, {"sequence": "GCGAAATATTATTATAGTATACAAATACTTCTATGA [CACACA_negctrl_site197]", "gcPBM binding intensity (ln)": 9.51}, {"sequence": "AATACACCCAGACACACACACAAAAAAAAAAAAAAA [CACACA_site513]", "gcPBM binding intensity (ln)": 10.1}, {"sequence": "TATTAATACGGACACACACACACACTAGATAAAATA [CACACA_site4295]", "gcPBM binding intensity (ln)": 10.8}, {"sequence": "ACATAAATTTAATACACACACAAAGAAAAAAAAAAA [CACACA_site4088]", "gcPBM binding intensity (ln)": 10.9}, {"sequence": "CAAATACATGGACACACACACATATACAGATATATA [CACACA_site5854]", "gcPBM binding intensity (ln)": 10.9}, {"sequence": "AACTATAACTAAAAAAATCACATAAAATATTTTATT [TGCATGCA_negctrl_site363]", "gcPBM binding intensity (ln)": 9.46}, {"sequence": "TGAACATACATCAAAAGTACAAACTCGCATGTTATA [XGTACX_site3320]", "gcPBM binding intensity (ln)": 9.67}, {"sequence": "TATATTATATTATACATACACACCCATATAATATGT [CACACA_site869]", "gcPBM binding intensity (ln)": 10.1}, {"sequence": "AAAAATATAAACTGCACACACAAAAAAAAAAGAGAA [CACACA_site1367]", "gcPBM binding intensity (ln)": 10.3}, {"sequence": "ATCAAAAGAAAACACACACACATACAGATATATATA [CACACA_site5974]", "gcPBM binding intensity (ln)": 11.2}, {"sequence": "AAAAAAATAAAGGATATACACACTAATTATATATAT [CACACA_site2812]", "gcPBM binding intensity (ln)": 9.81}, {"sequence": "AAAGGATACAGACACACACACACATATATATATATA [CACACA_site906]", "gcPBM binding intensity (ln)": 10.8}, {"sequence": "TATGGTATATACAACACACACACATATGTATAAATA [CACACA_site6562]", "gcPBM binding intensity (ln)": 10.5}, {"sequence": "GTTATATAAACATATGCATGTGAAGTGTTTATTAAT [TGCATGCA_site183]", "gcPBM binding intensity (ln)": 9.8}, {"sequence": "AAAAATAAAGGATATACACACTAATTATATATATAT [CACACA_site5550]", "gcPBM binding intensity (ln)": 9.91}, {"sequence": "AAAAAAAACACGCGCACACACACACCCACCCACCGA [CACACA_site2206]", "gcPBM binding intensity (ln)": 11.5}, {"sequence": "CACCCATAAATATACACACGCACAACACAAAATAAA [CACACA_site2903]", "gcPBM binding intensity (ln)": 10.7}, {"sequence": "TAAATATAAAAATGCACACACACAAAAAAAAAAAAA [CACACA_site895]", "gcPBM binding intensity (ln)": 11.4}, {"sequence": "CATACATACAGACACACACACATATATATATATATA [CACACA_site2920]", "gcPBM binding intensity (ln)": 10.7}, {"sequence": "AAAAGGAAAAATATCACACATATATATATATATATA [CACACA_site5586]", "gcPBM binding intensity (ln)": 9.69}, {"sequence": "TACTTACCAAAATACACACACACACTAGATATATAA [CACACA_site5096]", "gcPBM binding intensity (ln)": 11.3}, {"sequence": "AACAAATACAGACACACACACACACTAATAAAAAAA [CACACA_site8067]", "gcPBM binding intensity (ln)": 11.6}, {"sequence": "TACATAAATTAAAACACACACACACCCAAAAAAAAA [CACACA_site2261]", "gcPBM binding intensity (ln)": 10.5}, {"sequence": "TAGAAAAAATAAAATAGTACACATCCAAAAAAAAAA [XGTACX_site7829]", "gcPBM binding intensity (ln)": 9.71}, {"sequence": "TTAAAAATAAAAAATACACACTCTAGTCCATGTAAC [CACACA_site3640]", "gcPBM binding intensity (ln)": 10.1}, {"sequence": "TATATAATTATAAGAACACACATATATATATATATA [CACACA_site2472]", "gcPBM binding intensity (ln)": 9.49}, {"sequence": "AAATTTGGCAAACACACACACACACCCACAGAGACA [CACACA_site4490]", "gcPBM binding intensity (ln)": 11.3}, {"sequence": "ACAAATAAATATTCGCGTACTTATATAATATTACGA [XGTACX_site6428]", "gcPBM binding intensity (ln)": 9.66}]}]}
